Results filed as inconclusive are left out. A number with no mark means an inactive call. The source made the active and inactive calls. The call rests on the fitted dose curve; in most records, active means well fitted cell-killing curve with a large enough effect in the repeat runs; inconclusive means weak or mixed curves, or effect the other way; inactive means flat fitted curve, though single readings scatter.
assay: qHTS RealTime-Glo MT Cell Viability Assay in HEK293 cells - 0 hour (AID 1224880); conditions: RealTime-Glo luminescence; series mostly up to 76.8 µM; activity change, negative = cytotoxicity: at the top concentration; further: nearly all actives have a fitted effect of over 45% in size; on activity change, negative = cytotoxicity: top concentration of the series differs between compounds
Description: U.S. Tox21 Program National Center for Advancing Translational Sciences [NCATS] NIH Chemical Genomics Center [NCGC] U.S. Environmental Protection Agency [EPA] National Institutes of Environmental Health Sciences [NIEHS] National Toxicology Program [NTP] U.S. Food and Drug Administration [FDA] Tox21 Assay Overview: Measure of cell viability is critical in the cell-base assay. Analysis of cell viability is necessary for the characterization of cell responses to cytotoxic drugs and environmental stress. A RealTime-Glo MT Cell Viability Assay to monitor cell viability in real time of continues cell culture during 40 hours of compound treatment was used to screen Tox21 10K library compounds in Hek293 cells. The RealTime-Glo MT Cell Viability Assay is a nonlytic, homogeneous, bioluminescent method to measure cell viability in real time using a simple, plate-based method. The assay involves adding NanoLuc luciferase and a cell-permeant prosubstrate to cells in culture. Viable cells reduce the proprietary prosubstrate to generate a substrate for NanoLuc luciferase. This substrate diffuses from cells into the surrounding culture medium, where it is rapidly used by the NanoLuc Enzyme to produce a luminescent signal. The signal correlates with the number of viable cells, making the assay well suited for cytotoxicity studies.
Tox21 Assay Protocol Summary: The mixture of Hek293 cell suspension and reagents were dispensed at 600cells/6 ul/well in 1536-well tissue culture treated black solid bottom plates using a Multidrop dispenser. After the assay plates were incubated at a 37 C/5% CO2 incubator for 5 hours, 23 nL of compounds dissolved in DMSO, positive and negative controls was transferred to the assay plate by a pintool work station. The plates were incubated at 37 C for 40 hours. The luminescence intensity were measured at 0h, 8h, 16h, 24h, 32h and 40h time points using ViewLux plate reader during compound treatment.
On the % scale 0 is the no-effect control and ±100 the full control effect; potency means the concentration at half of the fitted maximal effect.

| Structure (SMILES) | activity change, negative = cytotoxicity | Potency |
| --- | --- | --- |
| CCOP(=O)(OCC)Oc1cc(C)nc(C(C)C)n1 | 0.851% | – |
| O=[N+]([O-])[O-].[Tl+] | 3.12% | – |
| CC(=O)[O-].CC(=O)[O-].O.O.[Zn+2] | 0.643% | – |
| [F][Sn]([c]1ccccc1)([c]1ccccc1)[c]1ccccc1 | -3.64% | – |
| O=[N+]([O-])c1ccc(Cl)c(Cl)c1Cl | -2.37% | – |
| N#CSCc1ccccc1 | -2.3% | – |
| Brc1ccc(Oc2ccc(Br)cc2Br)c(Br)c1 | 1.06% | – |
| CC(=O)[O][Sn]([c]1ccccc1)([c]1ccccc1)[c]1ccccc1 | -19.9% | – |
| CC(C)(C)c1ccc(OP(=O)(Oc2ccccc2)Oc2ccccc2)cc1 | -19.6% | – |
| C#CCO | 0.137% | – |
| O=C(NC(=O)c1ccccc1Cl)Nc1ccc(OC(F)(F)F)cc1 | -0.755% | – |
| O=[N+]([O-])c1ccc(CCl)cc1 | -4.14% | – |
| CCOP(=O)(OCC)Oc1nc(Cl)c(Cl)cc1Cl | -7.21% | – |
| Cc1nn(-c2cc(NS(C)(=O)=O)c(Cl)cc2Cl)c(=O)n1C(F)F | 7.3% | – |
| CN(C)c1ccc(N)cc1 | -14.4% | – |
| CCN(CC)CCc1c[nH]c2ccccc12 | -0.481% | – |
| CC(=O)[O-].CC(=O)[O-].CC(=O)[O-].[Cr+3] | -9.72% | – |
| Cc1ccc2cc3c(ccc4ccccc43)c3c2c1CC3 | -0.0467% [at 35.3 µM] | – |
| O.O.O.O=C([O-])[C@H]([O-])[C@@H]([O-])C(=O)[O-].O=C([O-])[C@H]([O-])[C@@H]([O-])C(=O)[O-].[K+].[K+].[Sb+3].[Sb+3] | -0.798% | – |
| CC(=O)[O-].CC(=O)[O-].O.O.O.[Pb+2] | -7.37% | – |

| Structure (SMILES) | activity change, negative = cytotoxicity | Potency |
| --- | --- | --- |
| Nc1ccc(N=Nc2ccccc2)cc1 | -14.3% | – |
| CNC(=O)Oc1cc(C)cc(C(C)C)c1 | 5.58% | – |
| CC(C)C(Nc1ccc(C(F)(F)F)cc1Cl)C(=O)OC(C#N)c1cccc(Oc2ccccc2)c1 (stereo not given) | -14.2% | – |
| COC(=O)c1cc(Oc2ccc(Cl)cc2Cl)ccc1[N+](=O)[O-] | 2.66% | – |
| ClC(Cl)C(Cl)(Cl)Cl | 1.16% | – |
| [Cl-].[Cl-].[Cl-].[Yb+3] | 4.08% | – |
| Nc1ccccc1-c1ccccc1 | 3.52% | – |
| CCN1CCC2(CC1)COc1cc3c(cc12)N(C(=O)c1ccc(-c2ccc(-c4nnc(C)o4)cc2C)cc1)CC3 | – | 25.4 µM (active) |
| CCCCON=O | -3.39% | – |
| Clc1ccc(C2(Cn3cncn3)OCCO2)c(Cl)c1 | 0.0558% | – |
| Cc1c([N+](=O)[O-])c(C)c([N+](=O)[O-])c(C(C)(C)C)c1[N+](=O)[O-] | 24.3% | – |
| FC(F)C(F)(F)OCC(Cn1cncn1)c1ccc(Cl)cc1Cl (stereo not given) | -0.637% | – |
| CC(C)=CC1C(C(=O)OC(C#N)c2cccc(Oc3ccccc3)c2)C1(C)C (stereo not given) | 3.21% | – |
| Cc1ccc([N+](=O)[O-])[c]2c1[O][Hg]2 | -10.4% [at 35.3 µM] | – |
| Brc1cccc(-c2ccccc2)c1 | -2.16% | – |
| CO/N=C(/C1=NOCCO1)c1ccccc1Oc1ncnc(Oc2ccccc2Cl)c1F | 4.54% | – |
| CCN(CC)C(=S)S | – | inactive |
| C[C@]12C/C(=C/O)C(=O)C[C@@H]1CC[C@@H]1[C@@H]2CC[C@@]2(C)[C@H]1CC[C@]2(C)O | – | inactive |
| CCOP(=O)(Sc1ccccc1)Sc1ccccc1 | -9.99% | – |
| COP(=O)(OC)Oc1ccc([N+](=O)[O-])cc1 | 12.2% | – |
